The whole screen tested about 330,000 compounds, of which about 5,800 (1.8%) were called active.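 The calls were made as follows: active = inhibition above about 50% at the single tested dose (limit read from the data); inactive = the rest.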 For the sample, actives were picked, then their nearest neighbours and some compounds at random.

In this assay the target is Sentrin-specific protease 6 (Homo sapiens) (UniProt Q9GZR1). The experiment in a line: inhibition of human SENP6 catalytic domain – biochemical, luminescence, uHTS, primary screen (AID 2599).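 Also: plate controls were DMSO wells with enzyme for no effect and DMSO wells lacking enzyme for full effect.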 Conditions: Recombinant SENP6 catalytic domain, aminoluciferin luminescence; at 10 µM; active compounds read high.
Chain of Sentrin-specific protease 6 (Homo sapiens) (Q9GZR1 628-1112 limits assumed): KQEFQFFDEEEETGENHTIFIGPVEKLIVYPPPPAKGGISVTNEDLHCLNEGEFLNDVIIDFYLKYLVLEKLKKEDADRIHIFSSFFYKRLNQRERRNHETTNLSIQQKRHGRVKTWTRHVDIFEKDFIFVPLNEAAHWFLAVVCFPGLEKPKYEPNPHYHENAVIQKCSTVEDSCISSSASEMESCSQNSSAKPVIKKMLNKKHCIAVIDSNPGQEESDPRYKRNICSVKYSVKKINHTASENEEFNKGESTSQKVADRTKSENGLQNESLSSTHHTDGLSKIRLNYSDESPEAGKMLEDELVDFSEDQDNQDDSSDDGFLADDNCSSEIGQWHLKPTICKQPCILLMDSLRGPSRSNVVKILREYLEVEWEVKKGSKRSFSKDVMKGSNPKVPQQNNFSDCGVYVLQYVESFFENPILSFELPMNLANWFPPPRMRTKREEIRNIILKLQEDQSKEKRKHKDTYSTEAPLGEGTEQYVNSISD
As for `C/C(=N\NC(=O)CNC(=O)C(c1ccccc1)c1ccccc1)c1ccc(C)cc1`, the inhibition (commonly the change of the read-out against control, counted positive when it falls) was 7.95% (inactive).
Consider `C=CCC(C(=O)c1ccccc1)[N+](C)(C)CC=C` (configuration not stated), for which the inhibition is -7.76% (inactive).
The figure for `COC(=O)c1sc(NC(=O)c2ccc(OC)cc2OC)nc1C` is 74% (active).
As to `CCOC(=O)c1ccc(NC(=O)c2cc(=O)[nH]c3ccccc23)cc1`, the inhibition was -1.31% (inactive).
In the case of `Cc1cccc(NC(=O)Nc2ccc3c(c2)OCO3)n1`, the inhibition is -17.4% (inactive).
The same measure for `COc1ccc(-c2sc3ccccc3c2-c2ccc(OCCN3CCOCC3)cc2)cc1`: -11.4% (inactive); for `C(=N\Nc1ccc2ccccc2n1)/c1ccc2c(c1)OCO2`: 91.4% (active).
Turning to `O=C(Nc1cccnc1Cl)c1cc(-c2ccccc2O)on1`, the inhibition was 17.2% (inactive).
The same measure for `CCCN(CCc1ccccc1)C1CCc2c(O)cccc2C1` (configuration not stated): -8.37% (inactive); for `C=CCOc1ccc(/C=N/NC(=O)C(C)Sc2ccccn2)cc1OCC` (configuration not stated): -0.571% (inactive); for `O=C(NC1CCCCC1)c1ccc(-c2ccc(Cl)cc2)o1`: -2.51% (inactive).
With `CCOC(=O)C1(Cc2ccccc2C)CCCN(C(=O)CCc2c(C)noc2C)C1` (configuration not stated), the inhibition is 9.37% (inactive).
The same measure for `COc1ccc(/C=N/OCC(=O)N(Cc2ccccc2)c2ccccc2C(=O)O)cc1`: -17.2% (inactive).
Consider `N/C(=N\OC(=O)CCC1CCCCC1)c1ccccn1`, for which the inhibition is 87.4% (active).
The same measure for `Cn1cccc1C(=O)NC(=O)COC(=O)Cc1coc2ccc3ccccc3c12`: -4.09% (inactive); for `COc1ccc(S(=O)(=O)NC(C)C(=O)N2CCCCCC2)cc1` (configuration not stated): -11.4% (inactive).
The same measure for `CCOc1ccc(C(c2c(C)[nH][nH]c2=O)c2c(C)[nH][nH]c2=O)cc1OCC`: 16.7% (inactive).
In the case of `CCOc1cc(/C=N/n2cnnc2)c(Br)cc1O`, the inhibition was 12.6% (inactive).
The same measure for `Cc1cc(C)cc(NC(=O)N2CCCCCCC2)c1`: -8.39% (inactive).
The same measure for `CC1CCC(NC(=O)CNC(=O)c2ccc3ccccc3c2)CC1` (configuration not stated): -5.64% (inactive).
The figure for `CC(C)Cc1cc(C(=O)Nc2cc(Br)ccc2O)no1` is 58.1% (active); for `O=C(c1ccc(CSc2ccccc2)cc1)N1CCCCCC1` it is 80.6% (active); for `Cc1c(C(N)=O)sc2ncn(CCOc3ccccc3)c(=O)c12` it is -16.1% (inactive).
Turning to `CCOC(=O)c1c(/N=C/c2cc(C)ccc2O)sc2c1CCC2`, the inhibition was 6.68% (inactive).
The figure for `O=C(Nn1cnc2ccccc2c1=O)c1ccccc1` is -4.91% (inactive); for `O=C(/C(=C/c1cccc(Cl)c1)c1nc2ccccc2[nH]1)c1ccccc1` it is -2.12% (inactive); for `O=C(NCCC1=CCCCC1)C1CCN(Cc2cnn(-c3ccccc3)c2-n2cccc2)CC1` it is 12.3% (inactive).
Regarding `CC(C)CCNC(=O)c1ccc2c(Cl)c3c(nc2c1)CCC3`, the inhibition is 76.2% (active).
On to `COc1ccc(CN(C)C(=O)Cc2ccsc2)c(OC)c1OC`, for which the inhibition was -22.6% (inactive).
The same measure for `COc1ccc(/C=N/Nc2ccccc2C(=O)O)cc1`: 93.1% (active); for `CCCc1ccc(-c2c(C)sc(NC(=O)c3ccnn3C)c2C#N)cc1`: -0.479% (inactive); for `C[C@@H]1CN([C@@H](C)CO)C(=O)c2cc(NC(=O)C3CC3)ccc2O[C@H]1CN(C)C`: 1.75% (inactive).
Turning to `O=c1[nH]c(CN2CCOCC2)nc2cc(Cl)ccc12`, the inhibition was 0.886% (inactive).
With `O=C(CCC(=O)OCC(F)(F)C(F)F)NCc1ccccc1`, the inhibition was -6.23% (inactive).
The same measure for `O=C(Nc1ccc2c(c1)CCC2)c1cccc(S(=O)(=O)Nc2ccccc2Cl)c1`: 58.9% (active); for `CCCCC(O)(CCCC)C(=O)NN(C(=O)CCl)c1ccccc1`: -17.7% (inactive); for `COc1ccc(CCNC(=O)CS(=O)(=O)Cc2nc(-c3ccc(C)cc3)oc2C)cc1OC`: 8.83% (inactive).
The figure for `COc1ccc(NC(=O)CS(=O)(=O)c2ccccc2)cc1` is 13.2% (inactive); for `Cc1ccccc1NCC(=O)N/N=C\c1ccc([N+](=O)[O-])s1` it is 44% (inactive); for `COc1cc(SC)ccc1C(=O)Nc1cc(C)ccn1` it is 62.6% (active).
Take `CC(C)(C)n1nc2c(c1NC(=O)c1cc3ccccc3o1)CSC2`: the inhibition is 2.49% (inactive).
With `COc1ccc(NC(=O)c2cn(-c3ccccc3)nc2SC)cc1`, the inhibition is 0.083% (inactive).
The same measure for `CCC(CO)Oc1cc(NC(=O)c2ccc(Cl)cc2)c2ncn(C(C)C)c2c1` (configuration not stated): -20.3% (inactive).
In the case of `C[C@H](NC(=O)C1CC(=O)N(c2ccc3c(c2)OCCO3)C1)C(=O)N1CCC(C(=O)O)CC1` (some centres not stated), the inhibition was -10.8% (inactive).
Turning to `O=C(C(=O)N1CCc2ccccc2C1)c1c[nH]c2ccccc12`, the inhibition was -7.83% (inactive).
The figure for `c1ccc(Nc2nc(-c3ccncc3)cs2)nc1` is 88.8% (active); for `COC(=O)c1c(C)oc(C)c1S(=O)(=O)NCc1ccc(Cl)cc1` it is -15.4% (inactive); for `COC(=O)[C@]1(Cc2ccccc2)N[C@H](CN(C)S(=O)(=O)c2ccc(OC(F)(F)F)cc2)[C@@H]2C(=O)N(C)C(=O)[C@@H]21` it is 17% (inactive).
The same measure for `CC(OC(=O)c1ccc2ccccc2n1)C(=O)c1ccccc1` (configuration not stated): 65.8% (active); for `CCC(NC(=O)c1cc(COc2ccc(F)c(F)c2)on1)c1ccncc1` (configuration not stated): 12.2% (inactive).
The same measure for `O=C(Nc1ccccc1-c1nc2ccccc2[nH]c1=O)c1cccs1`: 0.16% (inactive); for `Cc1nnc2n1N=C(c1ccccc1)CS2`: 0.225% (inactive); for `Cc1ccc(NC(=O)c2cc(-c3ccccc3O)n[nH]2)cc1C`: -12.4% (inactive).
Turning to `Cc1ccc(C(=O)c2c(NC(=O)c3ccccc3)sc(C)c2C)cc1`, the inhibition was -6.69% (inactive).
The figure for `CCOC(=O)N1CCN(C(=O)COc2ccc3oc4c(c3c2)CCCC4)CC1` is 1.75% (inactive); for `Cc1ccsc1C(=O)OCC(=O)c1cc(C)n(CC2CCCO2)c1C` (configuration not stated) it is 97.8% (active); for `O=C(COC(=O)CNC(=O)C1CCCCC1)NCc1ccccc1` it is 4.4% (inactive).
The figure for `O=C(Nc1ccccc1Cl)O/N=C(/c1ccccc1)c1ccccn1` is 5.09% (inactive); for `COc1cc(NC(=O)c2ccc3c(c2)OCO3)ccc1NC(=O)c1cccs1` it is -45.6% (inactive).
In the case of `Cc1cccc(OCC(=O)Nc2ccccc2F)c1`, the inhibition is 56.4% (active).
For the compound `CCOc1cc2[nH]c(=S)n(CCCN3CCCC3=O)c(=O)c2cc1OCC`, the inhibition is -8.53% (inactive).
The same measure for `O=S(=O)(c1ccc(Br)cc1)N1CCC(c2nc3ccccc3[nH]2)CC1`: -3.25% (inactive).
The figure for `CCOC(=O)c1ccc(CS(=O)c2ccc(Cl)cc2)o1` (configuration not stated) is -6.19% (inactive); for `COc1cc(C#Cc2ccc3cc(CCCO)oc(=O)c3c2)cc(OC)c1` it is 74% (active).
The figure for `Cc1cccc(C)c1Nc1nnc(SCC(=O)Nc2sccc2C#N)s1` is 22.6% (inactive); for `Cc1ccc(NS(=O)(=O)c2cccs2)cc1S(=O)(=O)N1CCCCCC1` it is -3.66% (inactive).
In the case of `O=C(CC(O)(C(F)(F)F)C(F)(F)F)Nc1ccc(Cl)c(Cl)c1`, the inhibition is 1.52% (inactive).
`O=C(O)/C=C/C(=O)NNc1ccc([N+](=O)[O-])cc1`: the inhibition was 82.9% (active).
The figure for `Cc1ccc2cc(/C=N/Nc3ccc(C(=O)O)cc3)c(Cl)nc2c1` is -25% (inactive); for `O=C(Nc1ncc([N+](=O)[O-])s1)C1COc2ccccc2O1` (configuration not stated) it is 97.8% (active); for `COc1ccccc1/C=N/Nc1nc(C)c(C(C)=O)s1` it is -28% (inactive).
The figure for `CCOC(=O)N1CCC(NC(=O)c2cnn3ccccc23)CC1` is 3.17% (inactive); for `COc1ccc2c(C)cc(SCC(=O)NCC3CCCO3)nc2c1` (configuration not stated) it is 2.3% (inactive); for `O=C(O)c1ccc2c3c(cccc13)C(=O)N(OS(=O)(=O)c1ccccc1)C2=O` it is 60.3% (active).
On to `CCOC(=O)c1cnc(COc2ccccc2Cl)[nH]c1=O`, for which the inhibition is -27.6% (inactive).
The figure for `CCOC(=O)/C(C#N)=C/c1ccc(N2CCCCC2)cc1` is 52.8% (active); for `Brc1ccccc1C1N=C(c2ccccc2)NO1` (configuration not stated) it is 38.9% (inactive).
Turning to `CCOC(=O)C1C(c2ccc(OC)c(OC)c2)c2c([nH][nH]c2=O)CC1(C)O` (configuration not stated), the inhibition was -17.3% (inactive).
The figure for `CCCc1ccc(OCC(O)CN2CCN(CCO)CC2)cc1` (configuration not stated) is 5.43% (inactive).
Turning to `Cc1cccc(NC(=O)CSc2nnc(CCCCCNC(=O)OC(C)(C)C)o2)c1C`, the inhibition was 12.1% (inactive).
On to `Cn1c(N)c(C(=O)COC(=O)/C=C/c2ccc(OC(F)F)cc2)c(=O)n(C)c1=O`, for which the inhibition was -13.8% (inactive).
Regarding `COc1cccc(C(=O)c2cc3ccc(O)cc3oc2=O)c1`, the inhibition was 101% (active).
The same measure for `COc1ccccc1-n1c(-c2cc(-c3ccco3)[nH]n2)n[nH]c1=S`: 8.36% (inactive); for `CC(=O)Nc1ccc(/C=N/NC(=O)c2cccs2)cc1`: 58.1% (active); for `CCOc1ccc2[nH]c(=O)c(C(c3nnnn3CCOC)N3CCOCC3)cc2c1` (configuration not stated): 7.39% (inactive).
Take `COC(=O)C1=C(C)N(C)C(=S)NC1c1cc(OC)ccc1OC` (configuration not stated): the inhibition was 6.54% (inactive).
The figure for `CC(=O)N1CCN(C(=O)c2cccc(S(=O)(=O)Nc3ccc(C)cc3)c2)CC1` is -4.46% (inactive); for `CCOC(=O)C1(Cc2ccccc2C(F)(F)F)CCN(C(=O)c2cc(C)n(C)n2)CC1` it is -1.7% (inactive); for `Cc1ccc(NC(=O)c2sccc2C)cc1[N+](=O)[O-]` it is 82.7% (active).
Take `O=C(Nc1ccc2oc(-c3ccc4ccccc4c3)nc2c1)c1cccs1`: the inhibition was -13.1% (inactive).
For `CCC(C)CN1CCC(CO)(Cc2ccccc2Cl)CC1` (configuration not stated), the inhibition is 8.24% (inactive).
The same measure for `c1ccc(CCc2nc(-c3ccncc3)no2)cc1`: -15.3% (inactive).
With `CCc1cccc(C)c1NC(=O)COC(=O)Cc1ccsc1`, the inhibition was -15.1% (inactive).
As for `Cc1noc(C)c1/C=N/Nc1ccc2ccccc2n1`, the inhibition was -42.7% (inactive).
The same measure for `C=CCN(CC=C)C(=O)COC(=O)c1n[nH]c2ccccc12`: -20.6% (inactive); for `CC(=O)N(c1ccc2oc(=O)sc2c1)S(=O)(=O)c1ccc(C)cc1`: 15.9% (inactive).
`CNC(=O)c1sc(NCc2ccccc2OC)nc1C`: the inhibition was 8.32% (inactive).

The values above are taken from PubChem BioAssay AID2599 (Sanford-Burnham Center for Chemical Genomics, 2010).
